# Results published in ChEMBL document CHEMBL1961873, “Compounds: GSK PKIS; Assays: Nanosyn kinase panel” (2012).
# Key:
# [1] = molecular target: Mitogen-activated protein kinase 3 (Homo sapiens) (UniProt P27361); conditions: at 1 µM;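 further: values are mean percent inhibition of MAPK3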
# [2] = molecular target: SRSF protein kinase 3 (Homo sapiens) (UniProt Q9UPE1); conditions: at 0.1 µM
# [3] = molecular target: SRSF protein kinase 3 (Homo sapiens) (UniProt Q9UPE1); conditions: at 1 µM
# [4] = molecular target: Mitogen-activated protein kinase 14 (Homo sapiens) (UniProt Q16539); conditions: at 0.1 µM
# Sequence of Mitogen-activated protein kinase 14 (Homo sapiens) (Q16539 whole entry): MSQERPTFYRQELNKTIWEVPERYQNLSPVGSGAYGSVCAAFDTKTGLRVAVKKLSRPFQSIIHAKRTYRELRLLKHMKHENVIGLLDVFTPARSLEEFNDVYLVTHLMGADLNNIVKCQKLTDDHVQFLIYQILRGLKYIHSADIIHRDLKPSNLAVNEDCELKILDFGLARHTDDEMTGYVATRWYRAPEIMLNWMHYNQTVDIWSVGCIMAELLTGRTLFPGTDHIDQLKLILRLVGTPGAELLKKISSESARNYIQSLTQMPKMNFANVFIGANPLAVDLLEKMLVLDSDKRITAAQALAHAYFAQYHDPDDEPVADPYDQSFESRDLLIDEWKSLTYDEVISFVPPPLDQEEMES
# [5] = molecular target: Mitogen-activated protein kinase 11 (Homo sapiens) (UniProt Q15759); conditions: at 0.1 µM
# Sequence of Mitogen-activated protein kinase 11 (Homo sapiens) (Q15759 whole entry): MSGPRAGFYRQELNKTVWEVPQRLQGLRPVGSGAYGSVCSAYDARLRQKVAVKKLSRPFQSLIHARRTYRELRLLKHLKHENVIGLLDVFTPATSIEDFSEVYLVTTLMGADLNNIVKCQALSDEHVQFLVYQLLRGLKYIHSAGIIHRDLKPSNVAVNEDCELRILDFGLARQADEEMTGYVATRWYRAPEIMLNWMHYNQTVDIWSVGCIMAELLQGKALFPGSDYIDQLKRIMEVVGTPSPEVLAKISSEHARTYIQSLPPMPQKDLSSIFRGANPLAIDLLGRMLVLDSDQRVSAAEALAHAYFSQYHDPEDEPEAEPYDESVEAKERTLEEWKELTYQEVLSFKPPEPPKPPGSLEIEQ
# [6] = molecular target: Mitogen-activated protein kinase 11 (Homo sapiens) (UniProt Q15759); conditions: at 1 µM
# [7] = molecular target: T1, Mitogen-activated protein kinase 13 (Homo sapiens) (UniProt O15264); conditions: at 0.1 µM
# T1 sequence (whole entry): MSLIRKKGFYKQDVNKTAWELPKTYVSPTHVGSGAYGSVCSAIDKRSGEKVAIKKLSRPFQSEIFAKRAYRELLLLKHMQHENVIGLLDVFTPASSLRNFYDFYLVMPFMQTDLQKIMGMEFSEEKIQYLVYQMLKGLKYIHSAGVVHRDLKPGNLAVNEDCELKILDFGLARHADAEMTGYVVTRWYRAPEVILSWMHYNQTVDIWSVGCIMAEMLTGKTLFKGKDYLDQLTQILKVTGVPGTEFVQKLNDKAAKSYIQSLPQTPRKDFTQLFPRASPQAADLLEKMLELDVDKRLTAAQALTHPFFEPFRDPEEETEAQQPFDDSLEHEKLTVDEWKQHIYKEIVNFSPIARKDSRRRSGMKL
# [8] = molecular target: T1, Mitogen-activated protein kinase 13 (Homo sapiens); conditions: at 1 µM
# [9] = molecular target: T2, Mitogen-activated protein kinase 12 (Homo sapiens) (UniProt P53778); conditions: at 0.1 µM
# T2 sequence (whole entry): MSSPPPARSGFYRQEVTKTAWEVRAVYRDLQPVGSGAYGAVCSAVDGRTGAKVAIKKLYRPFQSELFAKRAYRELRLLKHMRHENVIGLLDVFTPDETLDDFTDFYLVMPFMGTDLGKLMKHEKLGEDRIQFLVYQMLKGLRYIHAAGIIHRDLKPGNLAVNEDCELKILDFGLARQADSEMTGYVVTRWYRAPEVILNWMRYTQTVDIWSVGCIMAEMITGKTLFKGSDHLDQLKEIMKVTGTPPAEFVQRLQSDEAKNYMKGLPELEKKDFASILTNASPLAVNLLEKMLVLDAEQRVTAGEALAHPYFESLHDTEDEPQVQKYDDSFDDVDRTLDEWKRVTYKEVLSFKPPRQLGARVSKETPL
# [10] = molecular target: T2, Mitogen-activated protein kinase 12 (Homo sapiens); conditions: at 1 µM
# [11] = molecular target: SRSF protein kinase 1 (Homo sapiens) (UniProt Q96SB4); conditions: at 0.1 µM
# Sequence of SRSF protein kinase 1 (Homo sapiens) (Q96SB4 whole entry, canonical isoform): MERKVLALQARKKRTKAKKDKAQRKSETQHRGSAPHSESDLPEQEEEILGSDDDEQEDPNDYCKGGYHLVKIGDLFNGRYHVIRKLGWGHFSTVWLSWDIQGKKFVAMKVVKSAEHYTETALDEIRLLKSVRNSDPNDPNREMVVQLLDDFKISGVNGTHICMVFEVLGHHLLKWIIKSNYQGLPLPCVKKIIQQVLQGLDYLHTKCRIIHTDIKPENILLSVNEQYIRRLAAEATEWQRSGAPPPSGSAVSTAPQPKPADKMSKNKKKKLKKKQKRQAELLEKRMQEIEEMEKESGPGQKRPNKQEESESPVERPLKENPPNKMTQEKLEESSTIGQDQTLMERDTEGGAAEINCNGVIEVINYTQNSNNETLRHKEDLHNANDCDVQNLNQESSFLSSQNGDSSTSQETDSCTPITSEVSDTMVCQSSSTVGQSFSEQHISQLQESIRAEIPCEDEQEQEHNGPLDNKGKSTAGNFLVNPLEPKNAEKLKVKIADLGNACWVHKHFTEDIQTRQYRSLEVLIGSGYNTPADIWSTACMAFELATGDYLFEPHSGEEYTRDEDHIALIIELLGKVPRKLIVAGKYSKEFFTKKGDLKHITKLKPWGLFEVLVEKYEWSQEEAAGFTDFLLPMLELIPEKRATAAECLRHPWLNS
# [12] = molecular target: SRSF protein kinase 1 (Homo sapiens) (UniProt Q96SB4); conditions: at 1 µM
# [13] = molecular target: Phosphatidylinositol 4,5-bisphosphate 3-kinase catalytic subunit alpha isoform (Homo sapiens) (UniProt P42336); conditions: at 0.1 µM
# Sequence of Phosphatidylinositol 4,5-bisphosphate 3-kinase catalytic subunit alpha isoform (Homo sapiens) (P42336 whole entry, canonical isoform): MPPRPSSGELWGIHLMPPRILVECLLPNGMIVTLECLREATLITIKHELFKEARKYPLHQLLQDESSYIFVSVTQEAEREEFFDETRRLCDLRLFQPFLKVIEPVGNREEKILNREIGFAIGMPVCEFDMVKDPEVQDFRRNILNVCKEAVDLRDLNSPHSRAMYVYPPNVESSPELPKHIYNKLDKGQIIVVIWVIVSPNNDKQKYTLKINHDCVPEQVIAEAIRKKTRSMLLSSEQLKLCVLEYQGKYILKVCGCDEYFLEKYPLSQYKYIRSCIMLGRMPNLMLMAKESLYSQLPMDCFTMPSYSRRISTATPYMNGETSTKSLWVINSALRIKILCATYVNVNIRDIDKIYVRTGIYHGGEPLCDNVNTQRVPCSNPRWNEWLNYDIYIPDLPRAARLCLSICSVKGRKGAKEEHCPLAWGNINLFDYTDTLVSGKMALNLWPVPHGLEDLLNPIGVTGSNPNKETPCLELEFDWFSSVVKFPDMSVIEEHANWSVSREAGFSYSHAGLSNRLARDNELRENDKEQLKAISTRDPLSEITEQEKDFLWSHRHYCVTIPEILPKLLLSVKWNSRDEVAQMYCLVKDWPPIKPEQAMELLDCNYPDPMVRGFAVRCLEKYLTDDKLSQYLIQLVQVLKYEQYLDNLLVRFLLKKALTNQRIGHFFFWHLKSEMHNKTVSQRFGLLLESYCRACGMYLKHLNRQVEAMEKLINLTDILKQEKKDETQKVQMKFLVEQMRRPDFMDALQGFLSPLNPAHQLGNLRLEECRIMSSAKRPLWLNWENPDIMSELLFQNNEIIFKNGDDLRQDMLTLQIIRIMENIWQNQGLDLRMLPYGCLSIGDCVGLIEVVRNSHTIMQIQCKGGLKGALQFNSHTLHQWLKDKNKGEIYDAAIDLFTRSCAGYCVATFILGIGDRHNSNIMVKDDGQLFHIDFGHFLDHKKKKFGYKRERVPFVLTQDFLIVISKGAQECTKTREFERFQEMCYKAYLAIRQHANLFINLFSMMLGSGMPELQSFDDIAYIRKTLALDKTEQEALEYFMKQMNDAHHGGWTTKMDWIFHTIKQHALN
# [14] = molecular target: Phosphatidylinositol 4,5-bisphosphate 3-kinase catalytic subunit alpha isoform (Homo sapiens) (UniProt P42336); conditions: at 1 µM
# [15] = molecular target: T3, Phosphatidylinositol 4,5-bisphosphate 3-kinase catalytic subunit delta isoform (Homo sapiens) (UniProt O00329); conditions: at 0.1 µM
# T3 sequence (whole entry): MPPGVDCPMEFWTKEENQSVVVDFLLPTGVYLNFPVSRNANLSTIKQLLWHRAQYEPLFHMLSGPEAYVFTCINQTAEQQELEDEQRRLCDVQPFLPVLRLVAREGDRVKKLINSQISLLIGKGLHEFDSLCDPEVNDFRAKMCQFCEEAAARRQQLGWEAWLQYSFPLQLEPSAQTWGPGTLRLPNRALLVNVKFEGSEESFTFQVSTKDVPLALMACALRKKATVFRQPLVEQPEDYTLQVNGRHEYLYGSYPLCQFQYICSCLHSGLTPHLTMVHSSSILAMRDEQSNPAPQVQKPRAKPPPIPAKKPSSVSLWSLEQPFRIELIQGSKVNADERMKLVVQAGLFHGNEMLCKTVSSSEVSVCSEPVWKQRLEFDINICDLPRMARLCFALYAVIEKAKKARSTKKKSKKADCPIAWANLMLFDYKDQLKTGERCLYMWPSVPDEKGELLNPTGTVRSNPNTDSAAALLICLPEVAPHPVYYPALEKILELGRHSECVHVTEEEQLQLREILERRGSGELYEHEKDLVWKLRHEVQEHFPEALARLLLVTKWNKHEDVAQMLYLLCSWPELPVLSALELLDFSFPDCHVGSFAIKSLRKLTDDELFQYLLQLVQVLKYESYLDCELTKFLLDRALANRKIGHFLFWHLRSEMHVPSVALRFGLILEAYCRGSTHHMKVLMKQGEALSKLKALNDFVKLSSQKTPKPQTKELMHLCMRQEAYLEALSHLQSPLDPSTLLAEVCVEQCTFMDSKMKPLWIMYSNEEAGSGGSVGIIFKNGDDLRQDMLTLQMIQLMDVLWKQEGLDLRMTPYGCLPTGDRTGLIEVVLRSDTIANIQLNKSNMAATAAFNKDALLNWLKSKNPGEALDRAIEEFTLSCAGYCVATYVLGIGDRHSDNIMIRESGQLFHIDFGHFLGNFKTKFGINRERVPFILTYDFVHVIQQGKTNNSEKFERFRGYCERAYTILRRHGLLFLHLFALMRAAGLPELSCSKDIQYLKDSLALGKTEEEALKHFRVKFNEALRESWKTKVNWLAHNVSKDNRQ
# [16] = molecular target: T3, Phosphatidylinositol 4,5-bisphosphate 3-kinase catalytic subunit delta isoform (Homo sapiens); conditions: at 1 µM
# [17] = molecular target: Phosphatidylinositol 4-kinase beta (Homo sapiens) (UniProt Q9UBF8); conditions: at 0.1 µM
# Sequence of Phosphatidylinositol 4-kinase beta (Homo sapiens) (Q9UBF8 2-816 limits assumed): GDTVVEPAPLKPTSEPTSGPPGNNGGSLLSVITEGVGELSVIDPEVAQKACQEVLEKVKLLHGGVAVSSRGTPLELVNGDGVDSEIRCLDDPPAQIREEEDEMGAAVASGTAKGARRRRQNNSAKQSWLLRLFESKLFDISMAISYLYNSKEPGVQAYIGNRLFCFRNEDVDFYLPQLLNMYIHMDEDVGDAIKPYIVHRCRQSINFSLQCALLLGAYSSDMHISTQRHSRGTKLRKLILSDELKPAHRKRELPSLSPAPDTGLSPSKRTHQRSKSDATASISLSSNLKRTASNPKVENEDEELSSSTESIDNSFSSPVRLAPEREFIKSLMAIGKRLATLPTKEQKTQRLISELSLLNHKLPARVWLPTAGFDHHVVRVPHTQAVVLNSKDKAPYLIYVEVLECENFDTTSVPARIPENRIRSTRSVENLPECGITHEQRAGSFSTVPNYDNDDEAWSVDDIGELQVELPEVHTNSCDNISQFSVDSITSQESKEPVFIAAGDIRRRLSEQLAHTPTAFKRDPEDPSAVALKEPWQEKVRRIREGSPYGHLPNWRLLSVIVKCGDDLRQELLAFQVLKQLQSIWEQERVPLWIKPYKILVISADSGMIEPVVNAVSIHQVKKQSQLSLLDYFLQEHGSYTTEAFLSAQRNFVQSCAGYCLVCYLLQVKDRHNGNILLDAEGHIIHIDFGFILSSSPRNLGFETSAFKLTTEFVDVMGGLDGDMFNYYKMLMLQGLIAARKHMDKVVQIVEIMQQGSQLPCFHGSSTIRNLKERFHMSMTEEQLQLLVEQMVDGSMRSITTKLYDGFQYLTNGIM
# [18] = molecular target: Phosphatidylinositol 4-kinase beta (Homo sapiens) (UniProt Q9UBF8); conditions: at 1 µM
# [19] = molecular target: Sphingosine kinase 1 (Homo sapiens) (UniProt Q9NYA1); conditions: at 0.1 µM;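 further: mean percent inhibition of SPHK1 activity, measured within the GSK PKIS screening panel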
# Sequence of Sphingosine kinase 1 (Homo sapiens) (Q9NYA1 whole entry): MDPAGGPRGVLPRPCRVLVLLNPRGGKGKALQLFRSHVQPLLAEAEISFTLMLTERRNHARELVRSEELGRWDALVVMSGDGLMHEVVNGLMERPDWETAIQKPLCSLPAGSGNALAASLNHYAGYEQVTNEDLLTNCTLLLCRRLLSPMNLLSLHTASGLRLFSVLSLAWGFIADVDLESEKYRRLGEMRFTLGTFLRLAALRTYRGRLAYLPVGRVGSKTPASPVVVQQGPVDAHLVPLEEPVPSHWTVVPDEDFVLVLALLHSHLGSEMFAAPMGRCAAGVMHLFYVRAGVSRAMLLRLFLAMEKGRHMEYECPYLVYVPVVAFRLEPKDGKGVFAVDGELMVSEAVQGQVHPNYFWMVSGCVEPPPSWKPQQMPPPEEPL
# [20] = molecular target: Mitogen-activated protein kinase 14 (Homo sapiens) (UniProt Q16539); conditions: at 1 µM
# Sequence of SRSF protein kinase 3 (Homo sapiens) (Q9UPE1 whole entry): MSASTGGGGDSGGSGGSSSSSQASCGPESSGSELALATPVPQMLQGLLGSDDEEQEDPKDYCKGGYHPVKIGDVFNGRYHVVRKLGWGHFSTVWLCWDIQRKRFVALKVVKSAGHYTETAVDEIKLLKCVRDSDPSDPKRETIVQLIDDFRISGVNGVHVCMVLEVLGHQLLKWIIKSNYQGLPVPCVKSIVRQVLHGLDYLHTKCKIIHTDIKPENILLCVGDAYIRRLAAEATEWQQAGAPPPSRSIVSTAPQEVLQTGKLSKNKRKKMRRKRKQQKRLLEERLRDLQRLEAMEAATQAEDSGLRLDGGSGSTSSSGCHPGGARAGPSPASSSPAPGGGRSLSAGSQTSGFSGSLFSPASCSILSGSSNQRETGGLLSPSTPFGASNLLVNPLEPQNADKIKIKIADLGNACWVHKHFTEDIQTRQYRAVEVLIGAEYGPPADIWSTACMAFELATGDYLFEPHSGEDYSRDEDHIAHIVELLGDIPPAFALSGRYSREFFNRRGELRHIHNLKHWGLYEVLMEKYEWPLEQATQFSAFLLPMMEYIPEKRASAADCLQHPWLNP
# Sequence of Mitogen-activated protein kinase 3 (Homo sapiens) (P27361 whole entry): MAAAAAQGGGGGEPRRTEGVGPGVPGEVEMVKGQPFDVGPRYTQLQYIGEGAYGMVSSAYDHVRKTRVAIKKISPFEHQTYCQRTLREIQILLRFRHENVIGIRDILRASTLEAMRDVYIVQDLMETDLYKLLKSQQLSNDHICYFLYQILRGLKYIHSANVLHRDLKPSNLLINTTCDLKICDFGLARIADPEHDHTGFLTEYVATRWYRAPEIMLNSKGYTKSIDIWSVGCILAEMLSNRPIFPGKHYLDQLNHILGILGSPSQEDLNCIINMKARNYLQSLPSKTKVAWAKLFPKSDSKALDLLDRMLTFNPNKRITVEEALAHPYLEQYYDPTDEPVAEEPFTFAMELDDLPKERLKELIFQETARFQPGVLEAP
SMILES,inhibition [1] [%],inhibition [2] [%],inhibition [3] [%],inhibition [4] [%],inhibition [5] [%],inhibition [6] [%],inhibition [7] [%],inhibition [8] [%],inhibition [9] [%],inhibition [10] [%],inhibition [11] [%],inhibition [12] [%],inhibition [13] [%],inhibition [14] [%],inhibition [15] [%],inhibition [16] [%],inhibition [17] [%],inhibition [18] [%],inhibition [19] [%],inhibition [20] [%]
CCc1nccc2c1nc(-c1nonc1N)n2CC,1.77,-1.38,-1.65,3.67,2.18,1.56,-1.2,1.58,-1.3,3.91,-2.2,-4.41,-0.95,1.38,1.47,4.23,-3.69,1.82,0,
Fc1ccc(-c2ncn(C3CCNCC3)c2-c2ccnc(Oc3ccc(Oc4ccccc4)cc3)n2)cc1,5.57,4.51,-0.81,,,,,,,,-3.18,-2.43,3.74,2.92,-0.16,2.82,-2.22,5.8,1.17,
NC(=O)c1cc(-c2ccc(F)cc2)cc(-c2ccncc2)c1N,3.05,-2.8,-1.27,6.13,2.26,5.45,2.57,3.93,4.51,3.29,-2.19,-2.78,3.84,22.8,2.48,4.83,-4.18,-2.52,-2.79,8.6
Cc1ccc(C(=O)NC(C)C)cc1-c1ccc(C(=O)NCC2CC2)cc1,-0.93,1.71,-0.59,,4.42,37,-4.48,-4.39,-2.72,-1.93,1.33,30.8,-2.38,-1.61,-1.08,-1.45,-3.91,-3.13,-0.6,
c1ccc(-c2n[nH]cc2-c2ccnc(-c3ccc(OCCN4CCOCC4)cc3)c2)nc1,-2.62,2.38,0.78,3.12,-0.65,5.15,5.65,-0.43,3.09,0.29,2.99,-0.67,0.37,0.17,2.7,3.02,-0.93,-1.19,-5.06,28.9
COc1ccc2cc(-c3c(-c4ccncc4)nc(-c4ccc(S(C)(=O)=O)cc4C)n3C)ccc2c1,2.57,-1.96,-4.7,14.2,2.54,11,2.15,5.04,3.44,3.33,-2.04,-2.87,3.62,3.55,1.31,1.59,,0.34,2.55,17.3
O=C(NCC1CC1)c1ccc(-c2cccc(C(=O)NC3CC3)c2)cc1,0.8,1.6,1.04,1.13,2.37,7.97,1.41,3.97,4.08,1.8,-1.5,-3.41,1.61,1.53,1.94,2.38,-4.62,-1.95,0.53,13.9
Cc1ccc(C(=O)NC2CCC2)cc1-c1ccc(C(=O)NCC2CC2)cc1,2.32,-2.8,-1.15,,10.7,48.2,1.41,2.78,3.67,1.52,-1.15,-3.91,1.03,2.46,0.19,3.4,-3.28,0.35,0.24,
COc1cc(Nc2ncc(-c3ccccc3)o2)cc(OC)c1OC,1.29,-0.22,0.18,-3.46,1.4,0.04,-0.94,-1.63,-1.8,-1.06,2.19,1,0.99,2.57,2.6,11.4,11.5,7.23,1.38,-4.25
O=C1Nc2ccccc2/C1=C/Nc1ccc(-n2cncn2)cc1,6.36,-3.04,-0.36,2.12,5.3,8.05,2.33,5.56,2.03,3.66,-1.28,1.26,3.26,3.95,1.81,2.88,,-9.88,1.74,6.86
COc1cc2ncn(-c3cc(OCc4cccs4)c(C(N)=O)s3)c2cc1OC,4.45,0.87,,16.9,3.88,5.4,0.78,1.21,2,1.93,1.92,7.84,2.89,8.89,2.03,12.9,4.6,-3.17,0.03,12.3
Cc1ccc(NC(=O)c2ccoc2)cc1-c1ccc(C(=O)NCC2CC2)cc1,2.32,-2.54,-1.92,,27.8,61.2,2.82,0.81,2.37,1.97,-1.34,-0.85,2.81,3.57,1.77,2.51,1.89,-1.62,0,
Fc1ccc(-c2ncn(C3CCNCC3)c2-c2ccnc(Oc3ccc(F)c(F)c3)n2)cc1,6.51,-3.83,-1.43,,,,,,,,-3.26,-1.49,3.43,3.41,1.7,3.53,-1.47,1.86,1.28,
CN1CCN(CCCNc2nc3ccc(Oc4ccc(NC(=O)Nc5cc(C(F)(F)F)ccc5F)cc4)cc3[nH]2)CC1,0.83,2.09,4.1,8.14,5.1,22.1,0.46,1.31,-0.38,1.58,-1.48,-3.44,2.13,0.9,1.3,7.49,1.45,-2.72,-1.28,51.8
COc1ccc(-c2ccc3c(NC(=O)C4CC4)n[nH]c3n2)cc1,4.66,-1.22,1.44,1.32,2.79,8.84,-0.41,0.43,1.27,0.89,-0.87,1.03,1.49,0.27,-0.49,-0.82,-2.64,-0.19,0.68,5.28
